Bioassay records: PubChem BioAssay, National Center for Advancing Translational Sciences (NCATS)
Epigenetic derep = regulators of epigenetic silencing causing reporter derepression in mouse cells; murine LDR cells, GFP reporter derepression, 30 h; Potency, µM (top dose mostly 53.9 µM), for the others: at the highest dose GFP activation, hits mostly activators; actives 0.2% (n = 280,000); further: % of control where 0% means no effect; nearly all actives have a fitted effect of over 60% in size
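Murine LDR cells carrying a silenced, genomically integrated CMV-driven GFP reporter were exposed to compound for 30 hours at 37 C. After PBS washes, GFP-positive cells (20–120 um objects) were counted by laser-scanning microplate cytometry.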
ClpP mod = qHTS Assay for Activators of ClpP; purified B. subtilis ClpP, FRET peptide cleavage, 20 min; Potency, µM (titrated, usually from 57.5 µM), for inactives: at the top dose activity change, negative = active; actives 1.9% (n = 340,000); AID 651965, 2013; active means well fitted falling curve with a large enough effect; inconclusive means small, poorly fitted or top-dose-only effect; inactive means no such curve, though single readings can be large or run the other way; further: the source files actives as falling curves though it sought activators and does not explain the sign; nearly all actives have a fitted effect of over 65% in size
Target sequence (P80244 whole entry, looked up): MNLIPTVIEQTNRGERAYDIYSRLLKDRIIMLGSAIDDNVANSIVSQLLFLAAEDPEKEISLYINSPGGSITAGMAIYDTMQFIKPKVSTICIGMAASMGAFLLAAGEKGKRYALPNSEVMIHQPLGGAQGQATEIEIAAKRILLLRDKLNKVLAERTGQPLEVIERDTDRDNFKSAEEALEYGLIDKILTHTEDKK
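FRET quenching reversal measured ClpP activation: 10 microg/mL B. subtilis ClpP at pH 8 with the FRET-FV decapeptide, read at 430 nm after 320 nm excitation. The 20-min minus 0-min signal was scaled between DMSO/no-enzyme wells and ADEP (5.8 microM final).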
PINK1 expr mod = changes PINK1 expression; PINK1 immunofluorescence, high-content cytometry, 24 h; Potency, µM (highest dose often 76.6 µM), for the others: at the highest dose activation (PINK1 increase), most hits filed as activators; actives 0.2% (n = 410,000); active means well fitted activation curve with a large enough effect; inconclusive means small, poorly fitted or top-dose-only effect; cell line not stated here; further: % of control where 0% means no effect; nearly all actives have a fitted effect of over 65% in size
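Readout is PINK1 immunofluorescence, quantified alongside mitochondrial, cell and nuclear markers by laser-scanning microplate cytometry. Cells from a stable line were exposed to compound titrations (5 concentrations) for 24 hours, with CCCP controls.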
RORg inh = inhibitors of mouse ROR gamma transcriptional activity | Drosophila S2 Gal4-RORgamma UAS-luciferase reporter, 20 h | actives 5.4% (n = 310,000) | Potency, µM (titrated, usually from 53.6 µM), for inactives: top-dose activity change, negative = inhibition, most hits filed as inhibitors | AID 2551; further: on the % scale 0 is the no-effect control and ±100 the full control effect; nearly all actives have a fitted effect of over 60% in size
Target sequence (P51450 whole entry, looked up, the tested form may be a part): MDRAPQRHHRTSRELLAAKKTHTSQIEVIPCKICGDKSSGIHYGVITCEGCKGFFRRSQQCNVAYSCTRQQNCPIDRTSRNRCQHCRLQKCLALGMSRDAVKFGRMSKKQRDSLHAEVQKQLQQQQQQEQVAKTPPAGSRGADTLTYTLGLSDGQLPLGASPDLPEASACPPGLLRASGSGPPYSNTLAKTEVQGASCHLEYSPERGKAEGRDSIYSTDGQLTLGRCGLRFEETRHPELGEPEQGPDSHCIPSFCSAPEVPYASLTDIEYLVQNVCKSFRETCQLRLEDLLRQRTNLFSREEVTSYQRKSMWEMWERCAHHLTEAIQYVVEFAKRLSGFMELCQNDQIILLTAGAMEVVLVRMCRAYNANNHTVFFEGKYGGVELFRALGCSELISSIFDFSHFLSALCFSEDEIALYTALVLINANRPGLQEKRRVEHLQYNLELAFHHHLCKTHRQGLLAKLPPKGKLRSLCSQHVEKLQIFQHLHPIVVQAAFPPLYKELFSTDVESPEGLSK
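Read-out: Photinus luciferase luminescence; inhibitors lower reporter signal. Insect Schneider cells with Gal4-ROR gamma fusion under metallothionein promoter, UAS reporter; 700 uM final copper sulfate induction, 20 hr, ambient temperature.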
VP16 counter = inhibits Gal4-VP16 luciferase reporter, ROR gamma counter-screen. Drosophila S2 Gal4-VP16 UAS-luciferase, luminescence, 20 h. Potency, µM (highest dose often 53.6 µM), for inactives: at the top dose activity, negative = inhibition, usual class: inhibitors. actives 3.5% (n = 310,000). AID 2546;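 further: Gal4-VP16 expression switched on by copper sulfate through the metallothionein promoter; on the % scale 0 is the no-effect control and ±100 the full control effect; nearly all actives have a fitted effect of over 50% in size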
Sfp inh = blocks B. subtilis Sfp PPTase activity; Biochemical Sfp PPTase activity, qHTS; Potency, µM, inactives show largest response in the series, negative = inhibition, most hits filed as inhibitors; actives 3.5% (n = 310,000);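 further: the enzyme is Sfp with the accession as filed and its product quenches rhodamine fluorescence; 0% = enzyme reaction without inhibitor and -100% = no enzyme wells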
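Sfp 15 nM + cpd, 15 min RT; start w/ rhodamine-CoA 5 uM, BHQ-2-YbbR 12.5 uM (final); 50 mM Hepes pH 7.6, 10 mM MgCl2, 0.01% NP-40, 0.01% BSA; read 525/598 nm at 0 and 30 min.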
Starred values were filed as active, the others as inactive; u = inconclusive; x = not tested or not shown; [ ] = another dose, or the depositor's remark. Shown are actives, neighbours in structure and some others; about 8.1% of the full set was active somewhere. Unless noted, the call rests on the fitted dose curve; in most records, active means well fitted curve in the direction sought with a large enough effect; inconclusive means small, poorly fitted or top-dose-only effect, or another doubt; inactive means no such curve, though single readings can be large; an effect the other way counts as inactive or inconclusive. Potency means the concentration at half of the fitted maximal effect.

SMILES	Epigenetic derep	ClpP mod	PINK1 expr mod	RORg inh	VP16 counter	Sfp inh
O=C(c1ccc2c(c1)N(Cc1ccccc1)C(=O)c1ccccc1S2=O)N1CCC(Cc2ccccc2)CC1 (stereo not drawn)	1%	4%	1%	x	x	x
Cc1cccn2c(Nc3ccccc3)c(-c3cccs3)nc12	2%	4%	6%	x	x	x
N/C(Cc1ccccc1)=N\OC(=O)c1cccc2ccccc12	-2%	x	-2%	-7%	8.9µM*	7%
CN(C)CCN(C(=O)c1ccco1)c1nc2c(F)cc(F)cc2s1	-1%	-3%	3%	x	x	x
CC(=O)NC(=S)Nc1cccc2c(C)cc(C)nc12	-2%	-5%	-1%	1.6µM*	11µM*	-10%
NC[C@H](Cc1ccccc1)NCCCCC1CCCCC1	x	0%	17%	x	x	x
COc1ccccc1CNC(=O)CCn1c(=O)c2ccccc2n(CC(=O)Nc2cc(Cl)ccc2C)c1=O	12%	4%	1%	x	x	x
Cc1ccc(-c2nnc(-c3ccccc3Br)o2)cc1	x	x	4%	13µM*	u	9%
Cc1ccc(C(=O)/C=C/c2ccc(-c3ccc(C)cc3)o2)cc1	-2%	1%	17%	37%	u	8.9µM*
Oc1ccc(C=Nc2ccccc2-c2nc3ccccc3[nH]2)c(O)c1	2%	-1%	2%	-1%	u	4%
Cc1cccc(-c2nsc(SCC(=O)Nc3cc(C)on3)n2)c1	-1%	-1%	14%	-7%	-3%	2%
Cc1ccccc1NC(=S)NC1CCCC1	x	-1%	-1%	7.9µM*	8.9µM*	5%
O=C(NC(=S)N1CCN(c2ccc(O)cc2)CC1)c1cccs1	1%	-2%	-1%	3.5µM*	2.8µM*	-13%
Fc1ccc(C(Nc2ccccc2Cl)c2nnc(-c3ccccc3Cl)o2)cc1 (stereo not drawn)	-1%	-2%	4%	x	x	x
CN(c1ccccc1)S(=O)(=O)c1cccc(NC(=O)CSc2nncs2)c1	1%	-1%	2%	37%	22µM*	11%
CCOC(=O)c1ccc(NC(=O)CC2C(=O)N(c3ccc(F)cc3)C(=O)N2Cc2ccc(C)cc2)cc1 (stereo not drawn)	2%	-5%	3%	x	x	x
CCN(CC)c1ccc2cc(NC(=O)CCC(=O)O)c(=O)oc2c1	-1%	-15%	-1%[38.3 µM]	0.79µM*	1.3µM*	1%
O=C(c1ccc2c3c(cccc13)CC2)C1CCCN(Cc2ccc(OCCO)cc2)C1 (stereo not drawn)	1%	4%	3%	-22%	-3%	11%
O=C1c2cccc3cccc(c23)C(=O)N1CC1CCN(CC(O)COCc2ccc3c(c2)OCO3)CC1 (stereo not drawn)	1%	28µM*	-2%	-21%	-23%	3%
O=c1c2cc(F)ccc2[nH]c(=S)n1CCCN1CCOCC1	-1%	-3%	-2%[38.3 µM]	11µM*	u	4%
COC(=O)C1=C(C)Nc2[nH]c(=S)[nH]c(=O)c2C1c1ccc(OC)cc1 (stereo not drawn)	0%	0%	-2%	-7%	-8%	40µM*
O=S(=O)(c1cc(Cl)cc(Cl)c1)N1CCN(c2nc(-c3cccs3)nc3ccccc23)CC1	x	4%	0%	x	x	x
CC(C)(C)C(=O)Nc1ccc2c(c1)C(=O)C(=O)c1ccccc1-2	x	4%	-1%	x	x	x
Cc1nnc(N2C(=O)c3cccc4c([N+](=O)[O-])ccc(c34)C2=O)s1	x	2%	4%	4µM*	3.2µM*	-19%
O=C(O)c1[nH]c2ccccc2c1NS(=O)(=O)Cc1ccccc1	-1%	28µM*	1%	9%	5%	26%
SMILES	Epigenetic derep	ClpP mod	PINK1 expr mod	RORg inh	VP16 counter	Sfp inh
COc1cc(OC)cc(C(=O)N2CCN(C(=O)COc3ccccc3)CC2)c1	-1%	1%	0%	x	x	x
COc1c(Cl)cc(C(=O)NN)cc1Cl	-2%	x	5%	u	u	50µM*
CCc1ccc(C2=C(C)C(N3CCC(C(=O)NCCc4ccco4)CC3)=NS2(=O)=O)cc1	0%	1%	0%	x	x	x
N#CCCSc1ccccc1NC(=O)c1cc(=O)c2ccccc2o1	x	-3%	0%	11%	7%	22µM*
Clc1ccccc1CN1CCN(CCCc2ccccc2)CC1	-1%	x	7%	-7%	-3%	79µM*
Cc1cc(Cl)ccc1OCC(=O)Nc1cccc(-c2nc3ccccc3o2)c1	x	u	-1%	x	x	x
C=CC[C@@H]1C=C[C@H](O/N=C\[C@@H](C)[C@H](OCc2ccccc2)C(C)C)[C@H](CO)O1	0%[10.1 µM]	x	x	-14%[10 µM]	-1%[10 µM]	0%
Cc1cccn2c(=O)c3cc(C(=O)NCc4ccco4)c(=N)n(CCc4ccccc4)c3nc12	-2%	x	8%	-5%	-10%	89µM*
COc1ccc(/C=C2\NC(=S)N(CC3CCCO3)C2=O)c(OC)c1 (stereo not drawn)	-1%	0%	3%[38.3 µM]	16µM*	u	-6%
COc1ccc(S(=O)(=O)N(CC(=O)NCc2ccco2)C2CCCCC2)cc1OC	2%	1%	1%[38.3 µM]	u	-14%	50µM*
CC(C)c1ccc(C2N3CC4(C)CN2CC(c2ccccc2)(C3)C4=O)cc1 (stereo not drawn)	5%	0%	-2%	x	x	x
COc1ccccc1NC(=O)CSc1oc(-c2ccc(F)cc2)nc1S(=O)(=O)c1ccc(Br)cc1	3%	2%	-2%	x	x	x
C/C(=C\C(=O)c1ccccc1)NNc1nc2ccccc2s1	0%	-7%	-3%	7.9µM*	u	-8%
NC(=O)N/N=C\c1cc(Br)ccc1O	-1%	1%	-2%	-16%	-22%	1%
COc1cc(/C=N/n2c(-c3ccc4c(c3)NC(=O)CO4)csc2=Nc2cccc(C)c2)ccc1O	-1%	-1%	2%	u	u	-27%
CCC(C)(C)NC(=O)CCCSc1nc2ccccc2s1	-2%	x	0%	-40%	-51%	-17%
Cn1c(=O)c2c(nc(NNC(=O)C(F)(F)F)n2C)n(C)c1=O	0%	x	1%	-10%	4%	0.89µM*
C=C(C(C)=O)C(O)c1ccc2ccccc2c1 (stereo not drawn)	0%	x	x	16%	-5%	-17%
Cc1cc2cc(CNC(=S)Nc3ccc(OC(F)F)cc3)ccc2[nH]1	0%	-4%	4%	13µM*	22µM*	-1%
COc1ccc(C)cc1NC(=O)c1sc2nc(-c3ccc(F)cc3)cn2c1C	3%	-5%	2%	x	x	x
Cc1ccc(C(=O)OCC(=O)Nc2ccc(N3CCOCC3)cc2)cc1	x	32µM*	u	x	x	x
O=C1C=CC(=O)N1c1ccc(O)cc1	2%	0%	3%	13µM*	u	13µM*
